Compound activity: PubChem BioAssay, National Center for Advancing Translational Sciences (NCATS)
Only some compounds are listed: those with a hit (about 19% of all), similar ones and a draw of the others.
S-ASM inh: inhibitors of human secretory acid sphingomyelinase. actives 0.006% (n = 340,000). Potency, µM (top dose mostly 57.5 µM), without a hit: at the top dose activity change, negative = inhibition, hits mostly inhibitors. AID 504937. P17405. placental ASM, HMU-PC fluorogenic substrate, 60 min; further: potency means the concentration at half of the fitted maximal effect
Target sequence (P17405 47-631 limits assumed): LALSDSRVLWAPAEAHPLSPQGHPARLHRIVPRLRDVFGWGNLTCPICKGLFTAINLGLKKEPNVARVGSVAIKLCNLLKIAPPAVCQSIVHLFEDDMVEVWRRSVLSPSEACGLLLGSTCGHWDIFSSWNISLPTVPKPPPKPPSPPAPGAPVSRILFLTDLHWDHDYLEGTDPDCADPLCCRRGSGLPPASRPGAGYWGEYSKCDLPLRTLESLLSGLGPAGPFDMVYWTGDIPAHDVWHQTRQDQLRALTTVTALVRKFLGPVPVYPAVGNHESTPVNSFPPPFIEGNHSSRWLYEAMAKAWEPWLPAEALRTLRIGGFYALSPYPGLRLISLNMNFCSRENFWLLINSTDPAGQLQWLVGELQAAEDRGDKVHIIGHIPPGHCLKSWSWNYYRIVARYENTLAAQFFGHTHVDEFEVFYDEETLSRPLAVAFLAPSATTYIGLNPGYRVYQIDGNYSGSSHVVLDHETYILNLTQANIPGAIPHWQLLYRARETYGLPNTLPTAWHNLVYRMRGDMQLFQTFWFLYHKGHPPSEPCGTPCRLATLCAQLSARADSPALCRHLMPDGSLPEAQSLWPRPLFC
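Fluorescence read-out (Ex 386 nm, Em 447 nm) after stopping the reaction at pH 10. Enzyme: ASM from human placenta; substrate HMU-PC0, 9 uM final; 60 min, 37 °C. Compound preincubation 10 min, ambient temperature.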
HepG2 viability: kills HepG2 cells in TGF-b inhibitor counter-screen | HepG2 CAGA-GFP viability, ATP luminescence, 18 h | Potency, µM (highest dose often 46.1 µM), for inactives: top-dose activity change, negative = cytotoxicity, actives largely listed as cytotoxic | actives 0.76% (n = 410,000) | AID 588856; further: potency means the concentration at half of the fitted maximal effect
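CellTiter-Glo luminescence gave cytotoxicity after 18 hours at 37 degrees C. The cells were HepG2 CAGA-GFP in 1% FBS DMEM, stimulated with 500 pg/mL TGF-beta after compound addition. %Activity was normalised to no-cell wells (complete cell-killing) and DMSO (no toxicity), and curves were fitted and classified.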
TDP1 cell noCPT: qHTS for Inhibitors of human tyrosyl-DNA phosphodiesterase 1 (TDP1): qHTS in cells in absence of CPT. DT40 Tdp1-/- hTDP1 cells, no CPT, ATP luminescence, 48 h. Potency, µM (top dose mostly 46.2 µM), for inactives: at the top dose activity change, negative = growth inhibition, most hits filed as inhibitors. actives 15% (n = 420,000); further: potency means the concentration at half of the fitted maximal effect; on the % scale 0 is the no-effect control and ±100 the full control effect; nearly all actives have a fitted effect of over 55% in size
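Growth kinetics read by CellTiter-Glo luminescence after ≥48 hr at 37 °C. Cells: DT40 Tdp1-/- stably carrying human TDP1, 400 per well, compound exposure in the absence of CPT (DMSO vehicle).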
TGFb inhibitor: blocks TGF-b signaling; actives 1.2% (n = 410,000); AID 588855; HepG2 CAGA-GFP TGF-b/SMAD3 reporter, GFP fluorescence, 18 h; TGF-beta stimulated, 500 pg/mL final; Potency, µM (highest dose often 46.1 µM), without a hit: at the highest dose activity, negative = inhibition, usual class: inhibitors; further: potency means the concentration at half of the fitted maximal effect; on the % scale 0 is the no-effect control and ±100 the full control effect; nearly all actives have a fitted effect of over 65% in size
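Per well, imaged GFP fluorescence of HEPG2 CAGA-GFP cells gives the signal; cells get compound, then TGF-beta (500 pg/mL final), 18 h at 37 degrees C; %Activity versus -TGF-beta and +DMSO controls.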
TDP1 cell CPT: DT40-hTDP1 cell growth loss with CPT | chicken DT40 Tdp1-/-;hTDP1 cells + 20 nM CPT, ATP luminescence, 48 h | Potency, µM (highest dose often 46.2 µM), for the others: at the top dose activity change, negative = growth inhibition, actives largely listed as inhibitors | actives 12% (n = 420,000); further: potency means the concentration at half of the fitted maximal effect; on the % scale 0 is the no-effect control and ±100 the full control effect; nearly all actives have a fitted effect of over 55% in size
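Chicken DT40 Tdp1-/- cells complemented with human TDP1, 400 cells/well, exposed to compounds plus 20 nM camptothecin for at least 48 h at 37 C; viability read as ATP content by CellTiter-Glo luminescence.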
IL-1B inflam inh: inhibitors of inflammasome signaling (IL-1 beta secretion); AID 743279; THP-1 LPS/ATP IL-1B secretion, AlphaLISA, 16 h; stronger effect = lower value; activity change, % at 57.5 µM; actives 4.7% (n = 360,000); in the data active means activity change below about -50%; inconclusive means mostly about -30% to -49%; further: on the % scale 0 is the no-effect control and ±100 the full control effect
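THP-1 cells pretreated 1 hr with compounds (up to 57.5 uM final), then stimulated with LPS (250 ng/mL final) plus ATP (1.25 mM final); secreted IL-1B measured by AlphaLISA after 16 hr, decreased signal indicating inhibition.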
Starred values were filed as active, the others as inactive; ? = inconclusive; . = no result given; ! = a repeat was not active. Unless noted, the call rests on the fitted dose curve; in most records, active means well fitted curve in the direction sought with a large enough effect; inconclusive means small, poorly fitted or top-dose-only effect, or another doubt; inactive means no such curve, though single readings can be large; an effect the other way counts as inactive or inconclusive.

SMILES | S-ASM inh | HepG2 viability | TDP1 cell noCPT | TGFb inhibitor | TDP1 cell CPT | IL-1B inflam inh
COc1ccc(-c2csc(N(CCCN(C)C)C(=O)c3ccccc3Cl)n2)cc1 | -1% | -44% | ? | ? | ? | -72*
COc1ccc([N+](=O)[O-])cc1CN1CCN(c2ncc(Cc3ccccc3)cn2)CC1 | . | . | 18µM* | . | 21µM* | -8
Cc1ccc2nc(SCc3nc4ccccc4c(=O)[nH]3)[nH]c2c1 | -1% | 0% | 21µM* | 0% | ? | -98*
COc1ccc(CC(=O)NCC(c2ccc(N(C)C)cc2)N2CCOCC2)cc1OC (stereo not drawn) | . | -3% | ? | -1% | ? | .
CN(C)c1nc(NCc2ccccc2)nc(N/N=C/c2cccc(Br)c2)n1 | -26% | -7% | 7.3µM* | -14% | 5.8µM* | -5
Cc1ccc(O)c(-c2cc3ccccc3[nH]2)c1 | 10% | -64% | -36% | 16µM* | -6% | -13
O=[N+]([O-])c1cc(S(=O)(=O)N2CCCC2)ccc1NCCc1ccccc1 | 2% | 1% | ? | 0% | ? | 28
Cc1ccc(NC(=O)C2CCN(c3nnc(C)c4c(C)n(-c5ccccc5)nc34)CC2)cc1Cl | . | 8% | ? | ? | -2% | .
CC(C)c1ccc2[nH]c(O)c(N=NC(=O)c3cccc(S(=O)(=O)N4CCCCC4)c3)c2c1 | -19% | 5% | 9.2µM* | -5% | 12µM* | 17
CC(=O)c1cc(-c2ccc(F)cc2)n(CCC(=O)NC2CCCCC2)c1C | . | -21% | ? | ? | ? | .
Cc1cc(C)c2c(C)c(C(=O)N3CCC(c4nc5ccccc5s4)CC3)oc2c1 | . | -2% | ? | ? | ? | .
Cc1ccc(C)c(NC(=O)C(OC(=O)c2ccc(CO)cc2)c2ccccc2)c1 (stereo not drawn) | -4% | -12% | -3% | -5% | -5% | 9
COc1cc(C(=O)Nc2ccc(S(=O)(=O)N3CCc4ccccc43)cc2)cc(OC)c1OC | -11% | -4% | 16µM* | 10% | ? | -11
Cc1cccc(C(=O)Nc2ccccc2OCc2cc(=O)n3cc(C)ccc3n2)c1 | . | -8% | ? | 3% | ? | .
Clc1ccc(-c2csc(-c3nc(-c4ccc(Br)s4)cs3)n2)cc1 | . | 0% | -7% | 4% | 4% | .
Cc1cccc(N(C(=O)c2nsc(Cl)c2Cl)C(C(=O)NC2CCCC2)c2ccc(O)cc2)c1 (stereo not drawn) | 1% | 2% | -1% | 3% | 17% | -5
CSCCC(c1nnnn1-c1c(C)cccc1C)N1CCN(C/C=C/c2ccccc2)CC1 (stereo not drawn) | . | -44% | 18µM* | ? | ? | -59*
CCOC(=O)c1ccc(NS(=O)(=O)c2ccc3[nH]c4c(c3c2)CCCCC4)cc1 | . | 25µM* | . | ? | . | .
COc1ccc(Cc2c(C)nn(-c3nc(C)c(C(=O)Nc4ccc(C)cc4C)s3)c2C)cc1 | . | 5% | -10% | -9% | -4% | .
NC(=O)COC(=O)C1CSC2(c3ccc(F)cc3)CCC(=O)N12 (stereo not drawn) | 14% | -12% | ? | 1% | -23% | -11
CC(C)(C)[C@H]1COC(=O)[C@@H](NC(=O)OCC2c3ccccc3-c3ccccc32)C/C=C\C[C@@H](CC(=O)N[C@@H](CO)Cc2ccccc2)C(=O)N1 | -5% | -26% | 6.5µM* | ? | 9.2µM* | -7
Cc1ccc2[nH]cc(S(=O)(=O)c3ccc(C)c(C)c3)c(=O)c2c1 | -2% | -3% | ? | 0% | ? | 24
O=C(c1nn(Cc2ccccc2)c(=O)c2ccccc12)N1CCN(c2ccccn2)CC1 | 0% | -14% | ? | 0% | -2% | 9
Cc1nn(-c2ccccc2)c(C)c1/C=N/NC(=O)c1cc(-c2ccc(Cl)s2)[nH]n1 | ? | -4% | 4.1µM* | -9% | 4.6µM* | -12
Cc1ccc(NC(=O)CSc2nc3ccc(NC(=O)c4cccs4)cc3s2)cc1 | . | -24% | ? | -5% | -26% | .
SMILES | S-ASM inh | HepG2 viability | TDP1 cell noCPT | TGFb inhibitor | TDP1 cell CPT | IL-1B inflam inh
C[C@@H]1ON(C)[C@H]2C[C@H]3c4[nH]c5ccc(-c6ccc7c(c6)OCO7)cc5c4CCN3C[C@@H]12 | . | -43% | 21µM* | ? | ? | -20
O=C(CN1C(=O)C2(SCC(=O)N2c2cccc(F)c2)c2ccccc21)NCCc1ccccc1 (stereo not drawn) | . | -27% | 23µM* | -16% | -29% | .
COc1cccc(C(=O)NNC(=O)c2ccc3ccccc3c2O)c1 | -7% | -37% | 9.2µM* | ? | ? | 51
CCCc1cc(NCc2ccccn2)n2nc(C)c(-c3ccccc3)c2n1 | 1% | -41% | 0.92µM* | ? | 0.58µM* | 22
O=C(CSc1n[nH]c(=O)n1-c1cccnc1)N1CCOCC1 | 1% | -9% | -23% | -5% | 2% | 24
CC(C)c1ccc(NC(=O)C2CCCN(S(=O)(=O)c3ccc4[nH]c(=O)ccc4c3)C2)cc1 (stereo not drawn) | . | -15% | -24% | . | 12µM* | .
CCN1C(=O)Cc2cc(S(=O)(=O)NCCc3ccccc3)ccc21 | -2% | 1% | ? | -2% | -14% | -2
COc1cc(C(=O)NC2CCN(C)CC2)ccc1Nc1ncc2c(n1)N(Cc1ccccc1)CCC(=O)N2C | 0% | -52% | 5.2µM* | 44% | 3.7µM* | 55
COc1cc(C(=O)Nc2ccc3c(c2)CCN3C(C)=O)cc(OC)c1OC | -1% | 27% | 2.1µM* | -17% | ? | 0
COc1ccc(-c2onc(C)c2-c2cnn(-c3ccccc3)c2)c(O)c1 | -16% | -40% | 21µM* | ? | ? | -18
C/C(=N\N1C(=O)c2ccccc2NC1c1ccco1)c1ccccc1O (stereo not drawn) | 3% | -44% | 12µM* | ? | -87% | 69
Cc1ccc2c(c1)c(=O)c1ccccc1n2CCCC(=O)Nc1ccc(F)cc1F | . | -2% | ? | -1% | -28% | .
O=C(OCC(=O)c1cccc2ccccc12)c1ccc(CO)cc1 | -4% | 7% | -15% | 12% | -6% | -26
Cc1cccc(C(=O)N2CCCC(Nc3ccc(F)c(F)c3)C2)n1 (stereo not drawn) | -1% | 7.1µM* | -15% | -14% | -27% | -9
Cc1ccc(C(C)NC(=O)c2cc(C)oc2C)cc1 (stereo not drawn) | 2% | 7% | ? | ? | -28% | 7
CC(=O)Nc1nc2ccc(S(=O)(=O)N3CCCC3)cc2s1 | 1% | 6% | -18% | -2% | ? | 70
